Consider 18 molecules from paper PMC5540273 (PLoS ONE, 2017).

Common to all, as to settings: concentration: 1 μM, replicates: in singlicate; n = 1
Experiment [1] concerns TRPM6.
The subject of experiment [2] is TSSK1B.
Experiment [3] has as its system TSSK3.
The test system of experiment [4] is TTK.
For experiment [5], the system named is TXK.
For experiment [6], the system named is TYK2(JH1domain-catalytic).
Experiment [7] has as its system TYK2(JH2domain-pseudokinase).
In experiment [8] the test system is TYRO3.
The subject of experiment [9] is ULK1.
The subject of experiment [10] is ULK2.
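Note: KINOMEscan kinase panel screen.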

As for `Nc1ncnc2c1ncn2-c1cccc2ccccc12` [SKF-97184], the “%Inh” value in [1] came out at 39%; in experiment [2], 0%; in [3], 0%; in experiment [4], 23%; in experiment [5] it was 0%; in [6], 68%. Besides, the “%Inh” value was 37% in [7], 0% in experiment [8], 24% in [9] and 16% in experiment [10].
In the case of `CN1C(=O)C(Nc2cc(Cl)c(O)c(Cl)c2)=C(c2ccc(Cl)cc2)C1=O` [SB-404321], the “%Inh” value turned out to be 0% in [1]; 0% in [2]; 22% in experiment [3]; 0% in experiment [4]; 0% in experiment [5]; 0% in experiment [6]. The “%Inh” value in experiment [7] is 13%; in [8], 0%; in experiment [9], 0%; in experiment [10] it was 0%.
As to `CCS(=O)c1ccc(-c2coc3ccc(-c4nnc(C)o4)cc23)cc1` (stereo not drawn), the “%Inh” value is 0% in [1]; 0% in [2]; 0% in experiment [3]; 14% in experiment [4]; 0% in experiment [5]; 21% in experiment [6]. The “%Inh” value in experiment [7] is on record as 11%; in [8], 0%; in experiment [9] it was 0%; in experiment [10], 4%.
Consider `Nc1ncnc2c1ncn2-c1ccc(Cl)cc1` [AH2635], for which the “%Inh” value in experiment [1] is given as 44%; in [2] it was 0%; in experiment [3], 16%; in [4], 0%; in experiment [5], 5%; in experiment [6], 25%. Moreover, the “%Inh” value in experiment [7] was 39%; in experiment [8] it was 0%; in experiment [9], 0%; in experiment [10], 0%.
Turning to `Cc1cc(Nc2nc(-c3cccc(C)n3)nc3ccccc23)ccn1` [GW872411], the “%Inh” value in experiment [1], in experiment [2], in [3], in experiment [4], in [5] and in experiment [6] was 0% each time. Also, the “%Inh” value in experiment [7] worked out at 1%; in experiment [8] it was 0%; in [9] it was 4%; in experiment [10], 0%.
Turning to `CCc1nc(-c2cccc(C)c2)c(-c2ccncc2)s1`, the “%Inh” value in experiment [1], in experiment [2], in experiment [3], in experiment [4], in [5] and in experiment [6] was 0% throughout. Moreover, the “%Inh” value in [7] is on record as 25%; in experiment [8], 0%; in experiment [9], 0%; in experiment [10], 0%.
Turning to `COc1cc(Nc2nccc(N3CCC(NC(=O)C(C)c4ccc(Cl)cc4)C3)n2)cc(OC)c1OC` (stereo not drawn) [GSK1379757], the “%Inh” value in [1] came out at 0%; in [2], 0%; in [3], 19%; in experiment [4], 0%; in experiment [5], 0%; in experiment [6], 38%. For the same molecule, the “%Inh” value in experiment [7] is listed as 31%; in experiment [8], 0%; in [9] it was 0%; in [10], 0%.
On to `Cc1nnc(-c2ccc3ncn(-c4ccc(S(C)=O)cc4)c3c2)o1` (stereo not drawn), for which the “%Inh” value in experiment [1] was determined as 0%; in experiment [2] it was 0%; in [3], 6%; in experiment [4], 0%; in experiment [5], 5%; in [6], 0%. Moreover, the “%Inh” value amounted to 2% in experiment [7], 12% in [8], 0% in [9] and 0% in experiment [10].
With `Cc1nn2c(=O)cc(N3CCOCC3)nc2n1Cc1cccc(Cl)c1Cl` [GSK2342769], the “%Inh” value in experiment [1] was determined as 0%; in [2], 0%; in experiment [3], 6%; in experiment [4], 0%; in experiment [5], 13%; in experiment [6], 10%. Besides, the “%Inh” value was determined as 4% in experiment [7], 0% in experiment [8], 17% in experiment [9] and 0% in experiment [10].
Consider `Fc1cccc(CSc2nnc(-c3ccc4c(c3)CCO4)o2)c1`, for which the “%Inh” value was found to be 0% in [1]; 0% in [2]; 2% in [3]; 2% in experiment [4]; 0% in [5]; 4% in experiment [6]. The “%Inh” value came out at 12% in [7], 0% in experiment [8], 0% in experiment [9] and 9% in experiment [10].
Turning to `CCCC(=O)Nc1n[nH]c2ncc(-c3cccc4ccccc34)cc12` [SB-642057], the “%Inh” value in experiment [1] was 48%; in [2], 36%; in [3], 0%; in experiment [4], 0%; in experiment [5], 52%; in experiment [6] it was 0%. The “%Inh” value in [7] is 38%; in [8] it was 0%; in experiment [9], 18%; in experiment [10], 1%.
In the case of `COc1ccc(Nc2nccc(N3CCC(NS(=O)(=O)c4ccc(NC(C)=O)cc4)C3)n2)cc1` (stereo not drawn) [GSK1379729], the “%Inh” value in experiment [1] was 0%; in experiment [2], 0%; in [3], 21%; in experiment [4], 7%; in experiment [5], 35%; in experiment [6], 93.8%. Moreover, the “%Inh” value worked out at 0% in experiment [7], 23% in experiment [8], 26% in experiment [9] and 0% in experiment [10].
Consider `OCCCNc1nccc(-c2c(-c3cccc(C(F)(F)F)c3)nn3cc(C(F)(F)F)ccc23)n1` [GW630813], for which the “%Inh” value in [1] is reported as 0%; in experiment [2] it was 0%; in experiment [3], 6%; in experiment [4] it was 0%; in experiment [5] it was 0%; in experiment [6], 14%. In addition, the “%Inh” value in experiment [7] was determined as 13%; in experiment [8], 0%; in [9], 0%; in experiment [10], 0%.
Take `O=C(Nc1n[nH]c2nc(-c3ccccc3)c(Br)cc12)C1CC1` [SB-708998]: the “%Inh” value in [1] was determined as 18%; in [2], 25%; in [3], 14%; in experiment [4], 24%; in [5] it was 14%; in experiment [6], 14%. The “%Inh” value in experiment [7] is listed as 1%; in experiment [8], 0%; in experiment [9] it was 30%; in experiment [10], 0%.
Consider `COc1cc2ncn(-c3cc(OCc4ccncc4)c(C(N)=O)s3)c2cc1OC` [GSK336313], for which the “%Inh” value stood at 24% in experiment [1]; 0% in [2]; 11% in experiment [3]; 0% in experiment [4]; 6% in [5]; 3% in experiment [6]. The “%Inh” value in experiment [7] turned out to be 13%; in [8] it was 0%; in experiment [9] it was 16%; in experiment [10], 0%.
As to `C[C@@H]1CC[C@H](C(=O)NC2CCCCC2)CN1c1cc(-c2ccc3c(N)n[nH]c3c2)nc(N)n1` [GSK2291363], the “%Inh” value was found to be 16% in experiment [1]; 31% in experiment [2]; 31% in experiment [3]; 16% in experiment [4]; 6% in [5]; 0% in [6]. The “%Inh” value in experiment [7] is 23%; in experiment [8] it was 0%; in experiment [9], 6%; in [10], 0%.
Take `COc1cc(OC)cc(-c2cc3cnc(N)nc3nc2NC(=O)NC(C)(C)C)c1`: the “%Inh” value in experiment [1] was 0%; in experiment [2], 9%; in experiment [3], 0%; in experiment [4] it was 0%; in [5], 19%; in experiment [6], 0%. Besides, the “%Inh” value in [7] was found to be 3%; in experiment [8], 100%; in [9] it was 0%; in experiment [10] it was 0%.
As to `CCC(=O)c1c(-c2ccccc2)c2cc(Cl)ccc2c(=O)n1Cc1cc(S(C)(=O)=O)n(CC(N)=O)n1`, the “%Inh” value turned out to be 0% in experiment [1]; 0% in experiment [2]; 0% in [3]; 8% in [4]; 0% in experiment [5]; 0% in [6]. For the same molecule, the “%Inh” value in experiment [7], in experiment [8], in experiment [9] and in experiment [10] was 0% each time.
